Results on 16 molecules are retold here after PubChem BioAssay.

Assay [1] relates to Plasmodium falciparum Sir2 (PF13_0152, Sir2A). The assay is described as follows: Plasmodium falciparum Sir2A binding compounds – biochemical, small-molecule microarray, 635 nm fluorescence, primary screen (AID 1098).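 Also: score merges spot fluorescence intensity with its signal-to-noise ratio.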 As to conditions: fluorescence 635 nm, higher = more signal.
The nature of assay [2]: probe aDKK1 binding to arrayed compounds – biochemical, biotinylated probe, 635/667 nm fluorescence, primary screen (AID 1099).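 Also: score merges 667nm spot fluorescence with signal to noise across triplicate slides; reference of the scale not given here.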 The note with it: small-molecule microarray, higher = more signal.
Assay [3] can be described thus: probe aCHRDL2 binding to arrayed compounds – biochemical, biotinylated probe, 635/667 nm fluorescence, primary screen (AID 1100). As to conditions: small-molecule microarray, higher = more signal.
Assay [4] can be described thus: change in splice reporter luminescence, either direction, cell-based, HEK293, spliceosome inhibition project, primary screen (AID 1101).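 Also: HEK293 cells carrying a splicing-competent luciferase reporter gene; test concentration not given here.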 The note with it: HEK293 splicing luciferase reporter, 24 h, higher = more signal, called active from +8 up or from −8 down. (In general: A reporter such as luciferase makes a cellular process visible.)
Assay [5] has as its target Fibroblast growth factor 10 (Homo sapiens) (UniProt O15520). The assay can be described thus: compounds binding fibroblast growth factor 10 – biochemical, small-molecule microarray, 635 nm fluorescence, primary screen (AID 1102). The note with it: FGF10 binding, fluorescence 635 nm, higher = more signal.
Assay [6] concerns glycogen synthase kinase-3 (GSK3A per assay name; protocol says GSK3B). The assay can be described thus: compounds binding glycogen synthase kinase-3 – biochemical, small-molecule microarray, 635 nm fluorescence, GSK3A, primary screen (AID 1103). Also: the record names both GSK3A and GSK3B. The note with it: fluorescence 635 nm, higher = more signal.
The target in assay [7] is Epidermal growth factor receptor (Homo sapiens) (UniProt P00533). The assay can be described thus: compounds binding epidermal growth factor receptor – biochemical, small-molecule microarray, 635 nm fluorescence, primary screen (AID 1104).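 Also: score merges 667 nm emission intensity with spot signal to noise over triplicate slides.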 The note with it: EGFR binding, higher = more signal.
The target in assay [8] is Follistatin-related protein 3 (Homo sapiens) (UniProt O95633). The assay can be described thus: compounds binding follistatin-related protein 3 – biochemical, small-molecule microarray, 635 nm fluorescence, primary screen (AID 1105).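 Also: score merges emission near 667 nm and signal to noise per printed spot across three slides.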 The note with it: FSTL3 binding, higher = more signal.
Assay [9] concerns the target Dickkopf-related protein 1 (Homo sapiens) (UniProt O94907). The assay is described as follows: small molecules binding DKK1 protein – biochemical, small-molecule microarray, 635 nm fluorescence scan, primary screen (AID 1106).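 Also: score merges emission near 667 nm with signal to noise over three replicate slides.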 The note with it: higher = more signal.
In assay [10] the test system is Inhibin beta A chain (activin A). The assay can be described thus: small molecules binding activin A – biochemical, small-molecule microarray, 635 nm fluorescence scan, primary screen (AID 1107).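 Also: mouse activin A protein probed at 4.33 µg/mL on printed slides; score merges bound-protein fluorescence near 667 nm with spot signal-to-noise.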 As to conditions: INHBA, higher = more signal.

Activity calls are given as the source filed them.

Sequence of Epidermal growth factor receptor (Homo sapiens) (P00533 whole entry, looked up): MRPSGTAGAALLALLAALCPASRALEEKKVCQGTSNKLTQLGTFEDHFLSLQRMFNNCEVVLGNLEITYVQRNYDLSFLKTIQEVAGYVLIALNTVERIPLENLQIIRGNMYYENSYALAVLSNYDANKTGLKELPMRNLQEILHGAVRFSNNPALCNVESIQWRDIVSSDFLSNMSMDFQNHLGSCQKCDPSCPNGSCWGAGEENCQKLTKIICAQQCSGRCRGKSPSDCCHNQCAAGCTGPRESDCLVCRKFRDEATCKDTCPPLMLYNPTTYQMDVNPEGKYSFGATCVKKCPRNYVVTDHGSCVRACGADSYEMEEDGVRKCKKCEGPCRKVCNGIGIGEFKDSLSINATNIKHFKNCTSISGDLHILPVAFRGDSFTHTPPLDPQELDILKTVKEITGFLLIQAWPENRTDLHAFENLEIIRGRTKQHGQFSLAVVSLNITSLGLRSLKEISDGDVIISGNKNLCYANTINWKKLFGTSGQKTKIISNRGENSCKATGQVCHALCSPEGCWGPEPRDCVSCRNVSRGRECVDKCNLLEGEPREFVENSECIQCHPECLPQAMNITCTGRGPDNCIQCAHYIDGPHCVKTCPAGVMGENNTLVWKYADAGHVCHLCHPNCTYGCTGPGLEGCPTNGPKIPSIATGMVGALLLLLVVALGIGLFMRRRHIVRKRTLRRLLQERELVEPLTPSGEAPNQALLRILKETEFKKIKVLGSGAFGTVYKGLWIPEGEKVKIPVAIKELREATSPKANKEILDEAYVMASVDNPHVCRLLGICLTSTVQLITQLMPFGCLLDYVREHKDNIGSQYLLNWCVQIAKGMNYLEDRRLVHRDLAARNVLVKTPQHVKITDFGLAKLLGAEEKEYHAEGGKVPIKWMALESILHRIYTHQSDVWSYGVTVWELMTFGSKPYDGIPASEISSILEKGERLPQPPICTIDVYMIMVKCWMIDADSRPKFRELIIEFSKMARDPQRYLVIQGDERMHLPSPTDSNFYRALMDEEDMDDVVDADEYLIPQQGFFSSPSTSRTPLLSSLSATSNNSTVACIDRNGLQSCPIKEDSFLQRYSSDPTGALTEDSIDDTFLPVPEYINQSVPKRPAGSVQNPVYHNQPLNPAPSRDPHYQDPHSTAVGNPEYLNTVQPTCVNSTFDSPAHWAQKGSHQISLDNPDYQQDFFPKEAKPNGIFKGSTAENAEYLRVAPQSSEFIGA
Sequence of Dickkopf-related protein 1 (Homo sapiens) (O94907 whole entry, looked up): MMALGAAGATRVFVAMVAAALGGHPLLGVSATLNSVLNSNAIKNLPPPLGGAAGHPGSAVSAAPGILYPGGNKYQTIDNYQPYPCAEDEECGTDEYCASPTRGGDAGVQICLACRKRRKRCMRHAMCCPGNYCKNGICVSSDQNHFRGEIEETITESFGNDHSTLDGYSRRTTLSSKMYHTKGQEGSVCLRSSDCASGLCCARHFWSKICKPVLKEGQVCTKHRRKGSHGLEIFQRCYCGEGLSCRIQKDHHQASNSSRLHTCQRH
Sequence of Follistatin-related protein 3 (Homo sapiens) (O95633 whole entry, looked up): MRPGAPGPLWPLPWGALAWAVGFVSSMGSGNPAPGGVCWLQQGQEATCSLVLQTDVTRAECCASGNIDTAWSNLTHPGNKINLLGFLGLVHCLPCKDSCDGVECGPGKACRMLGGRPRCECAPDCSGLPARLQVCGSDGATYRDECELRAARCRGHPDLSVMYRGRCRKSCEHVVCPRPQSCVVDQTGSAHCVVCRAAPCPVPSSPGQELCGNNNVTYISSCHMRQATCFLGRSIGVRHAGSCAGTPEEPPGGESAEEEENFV
Sequence of Fibroblast growth factor 10 (Homo sapiens) (O15520 whole entry, looked up): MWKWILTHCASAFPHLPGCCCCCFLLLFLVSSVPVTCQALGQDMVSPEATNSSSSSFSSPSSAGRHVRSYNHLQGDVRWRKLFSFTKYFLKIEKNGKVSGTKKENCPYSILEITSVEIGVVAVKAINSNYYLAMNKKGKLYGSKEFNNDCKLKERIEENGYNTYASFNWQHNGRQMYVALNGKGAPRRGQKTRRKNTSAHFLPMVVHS

With `CCC1=NOC(CCC2CC(OC(=O)NCc3cccc4c3OCO4)CC3(CCCC(COC(=O)NCCc4ccccc4OC)O3)O2)C1` (stereo not given), the composite z-score in assay [1] is 1.09; in assay [2] it was -0.16; in [3] it was -0.0595; in assay [5], 0.709; in assay [6], 0.391; in assay [7] it was 0.0007. For the same molecule, the composite z-score in [8] amounted to 0.192; in [9] it was 0.859; in [10], 0.312. Further, the z-score in [4] is 0.0991 (inactive).

As for `O=C(C=Cc1ccc2c(c1)OCO2)c1ccc(F)cc1`, the composite z-score is 0.818 in assay [1]; -0.136 in [2]; -0.459 in assay [3]; 0.498 in assay [5]; -0.296 in assay [6]; 0.549 in [7]. The composite z-score is 0.801 in assay [8], 1.52 in assay [9] and 0.239 in [10]. Moreover, the z-score in assay [4] is -0.603 (inactive).

On to `CCOC(=O)CCN1C(=O)[C@H]2[C@H]3[C@H](O)[C@H](O)CC(=NOCc4ccccc4)[C@H]3CC[C@H]2C1=O`, for which the composite z-score in assay [1] was 0.1; in assay [2], 1.27; in assay [3], 1.32; in assay [5] it was -0.556; in assay [6], -0.395; in assay [7], 0.193. Also, the composite z-score in [8] was -0.828; in [9], -1.06; in [10] it was 0.288. Also, in [4], the z-score is 0.509 (inactive).

As to `CCOC(=O)NN=C1C[C@@H](O)[C@@H](O)[C@@H]2[C@@H]3C(=O)N(c4cccc(Oc5ccccc5)c4)C(=O)[C@@H]3CC[C@H]12`, the composite z-score is 0.424 in assay [1]; 0.104 in assay [2]; -0.566 in assay [3]; 0.518 in [5]; 0.176 in [6]; 0.381 in assay [7]. Besides, the values for the composite z-score in assay [8], in [9] and in assay [10] were 0.455, 0.222 and 0.0233, respectively. The z-score in assay [4] is -0.652 (inactive).

With `CC(C)=CCCC(C)=CCON=C1C[C@@H](O)[C@@H](O)[C@@H]2[C@@H]3C(=O)N(c4cccc(Oc5ccccc5)c4)C(=O)[C@@H]3CC[C@@H]12`, the composite z-score was 0.517 in assay [1]; 0.132 in [2]; -0.209 in assay [3]; 0.612 in assay [5]; -0.112 in assay [6]; 0.118 in assay [7]. Besides, the composite z-score in [8] turned out to be 0.574; in [9] it was 0.373; in assay [10] it was 0.399. For the same molecule, the z-score in assay [4] is -0.991 (inactive).

On to `COC(=O)[C@@H]1CC[C@H](C)[C@@H](c2ccc(C)cc2)N1C(=O)c1ccc(C=NOCC[C@@H]2C=C[C@H](OC(C)=O)[C@@H](COC(C)=O)O2)cc1`, for which the composite z-score in assay [1] is 0.35; in assay [2], -0.33; in [3] it was -0.684; in assay [5] it was 0.402; in [6] it was 0.637; in [7], 0.49. Also, the composite z-score in assay [8] was determined as 0.644; in assay [9], 0.948; in [10], 0.323. In addition, in assay [4], the z-score was 0.566 (inactive).

On to `COc1ccc(O[C@@H]2[C@H](O)CO[C@@H]2C=Cc2ccccc2)cc1`, for which the composite z-score is 0.638 in assay [1]; -0.228 in assay [2]; -0.256 in assay [3]; -0.0055 in assay [5]; -0.0208 in assay [6]; -0.169 in assay [7]. Also, the values for the composite z-score in [8], in [9] and in assay [10] were 0.367, 0.148 and 0.448, respectively. Besides, in assay [4], the z-score was -1.63 (inactive).

In the case of `CCOC(=O)[C@H](CC(C)C)NC(=O)CCC1CC(OC(=O)NCc2ccc3c(c2)OCO3)CC2(CCCC(COC(=O)NCC3CCCCC3)O2)O1` (stereo not given in full), the composite z-score in assay [1] is 0.74; in assay [2] it was -0.209; in [3], -0.62; in assay [5], 0.651; in [6] it was 0.532; in [7], 0.379. The composite z-score in [8] was 1.22; in assay [9], 0.681; in assay [10] it was -0.0703. The z-score in assay [4] is -0.266 (inactive).

Turning to `COC(=O)CC=C[C@@H](C)[C@@H](C=NOC(C)CN1CCCc2nc(C)c(C)cc21)OC` (stereo not given in full), the composite z-score in assay [1] was 0.465; in assay [2] it was -0.0071; in [3], -0.472; in assay [5], 0.407; in [6] it was 0.522; in assay [7] it was 0.538. The composite z-score in [8] is 0.406; in [9] it was 0.866; in assay [10], -0.0511. Further, the z-score in assay [4] was 0.404 (inactive).

Turning to `C[C@H]1Cc2c(COc3ccccc3)nc3c(c2CO1)CN(CCOc1ccccc1)CC3`, the composite z-score in assay [1] was 0.654; in assay [2], -0.133; in [3], -0.496; in assay [5], 1.03; in [6], 1.15; in [7] it was 0.5. The figures for the composite z-score in [8], in [9] and in assay [10] were 1.29, 0.538 and 0.298, respectively. Besides, the z-score in assay [4] is -0.34 (inactive).

Consider `COC(=O)[C@H](C)NC(=O)CCC1CC(OC(=O)NCc2ccc3c(c2)OCO3)CC2(CCCC(COC(=O)NCc3cccc(C(F)(F)F)c3)O2)O1` (stereo not given in full), for which the composite z-score was 1.02 in assay [1]; 0.114 in assay [2]; -0.289 in assay [3]; 0.818 in assay [5]; 0.622 in [6]; 0.223 in assay [7]. The composite z-score in assay [8] was 1.14; in [9], 0.235; in assay [10], -0.0499. Further, in assay [4], the z-score is 0.562 (inactive).

As to `O=C1C[C@@H](O)[C@@H](O)[C@@H]2[C@@H]3C(=O)N(C[C@@H]4CCCO4)C(=O)[C@@H]3CC[C@H]12`, the composite z-score in assay [1] was 0.379; in assay [2] it was -0.273; in assay [3], -0.577; in assay [5], 0.508; in assay [6], 0.671; in [7] it was 0.531. In addition, the composite z-score was 0.601 in [8], 0.542 in [9] and -0.161 in assay [10]. For the same molecule, in assay [4], the z-score is 0.32 (inactive).

For `CO[C@H]1COC(=O)[C@@H](C)COC(=O)[C@H](COCc2ccccc2)NC(=O)CC=C[C@H]1C`, the composite z-score was 0.641 in assay [1]; -0.492 in assay [2]; -0.828 in assay [3]; 0.121 in [5]; -0.523 in assay [6]; 0.039 in assay [7]. Also, the composite z-score was 0.678 in [8], 0.705 in assay [9] and 2.01 in assay [10]. For the same molecule, the z-score in [4] was 0.104 (inactive).

In the case of `CCOC(=O)[C@H](CC(C)C)NC(=O)CCC1CC(OC(=O)NCc2cccc3ccccc23)CC2(CCCC(COC(=O)NCC3CCCCC3)O2)O1` (stereo not given in full), the composite z-score was 0.442 in [1]; -0.11 in [2]; -0.369 in assay [3]; 0.924 in [5]; 0.941 in assay [6]; 0.344 in [7]. Further, the composite z-score in assay [8] came to 0.855; in assay [9] it was 0.6; in assay [10] it was 0.0385. The z-score in assay [4] was -1.42 (inactive).

As to `CCOC(=O)[C@H](CC(C)C)NC(=O)CCC1CC(OC(=O)NCc2cccc3ccccc23)CC2(CCCC(COC(=O)NCc3ccncc3)O2)O1` (stereo not given in full), the composite z-score was 0.741 in [1]; -0.131 in [2]; -0.377 in [3]; 1.2 in [5]; 1.06 in [6]; 0.363 in assay [7]. For the same molecule, the composite z-score in assay [8] was 0.887; in assay [9] it was 0.559; in assay [10] it was -0.177. Moreover, the z-score in [4] was -0.00923 (inactive).

On to `COC(=O)CC=C[C@@H](C)[C@@H](C=NOC[C@@H](O)[C@H]1O[C@@H]2OC(C)(C)O[C@@H]2[C@H]1O)NS(=O)(=O)c1ccc(C)cc1`, for which the composite z-score is 0.698 in assay [1]; -0.251 in assay [2]; -0.614 in [3]; 0.504 in assay [5]; 0.471 in [6]; 0.419 in assay [7]. Moreover, the results for the composite z-score in assay [8], in [9] and in assay [10] were 0.427, 0.653 and -0.0684, respectively. Besides, the z-score in assay [4] was 0.318 (inactive).
